PubChem BioAssay AID652054 (National Center for Advancing Translational Sciences (NCATS), 2013)
Out of some 360,000 compounds screened, about 9,100 (2.5%) were called active. Inconclusive results (about 4%) are left out. No stated cut-off is given here; in the data, active means max response below about -50%; inconclusive means no clear call, values can overlap the other calls; inactive means above that. The entries come from a sample that favours actives as a whole.

target: D(3) dopamine receptor (Homo sapiens) (UniProt P35462); experiment: qHTS of D3 Dopamine Receptor Antagonist: qHTS; settings: D3R cells, DiscoveRx beta-arrestin luminescence, antagonist mode; stronger effect = lower value
In short: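 Cells plated overnight at 1500 cells/well, then exposed to library compounds with dopamine controls for 90 minutes at 37 degrees C. DiscoveRx reagent added for 30–60 minutes at room temperature; luminescence read, quantitative HTS format.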
On the % scale 0 is the no-effect control and ±100 the full control effect.

Sequence of D(3) dopamine receptor (Homo sapiens) (P35462 whole entry, looked up): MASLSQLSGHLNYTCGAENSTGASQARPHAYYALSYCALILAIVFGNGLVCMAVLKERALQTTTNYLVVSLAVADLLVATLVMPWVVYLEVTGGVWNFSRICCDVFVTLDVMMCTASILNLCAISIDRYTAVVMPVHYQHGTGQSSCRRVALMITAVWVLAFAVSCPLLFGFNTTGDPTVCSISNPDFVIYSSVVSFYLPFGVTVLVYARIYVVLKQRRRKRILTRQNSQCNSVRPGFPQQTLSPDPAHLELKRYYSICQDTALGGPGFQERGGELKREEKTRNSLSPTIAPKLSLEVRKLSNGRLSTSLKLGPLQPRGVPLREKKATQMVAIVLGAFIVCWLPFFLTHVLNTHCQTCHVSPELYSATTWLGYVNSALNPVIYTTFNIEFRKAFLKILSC

Max response, negative = inhibition, active:
COc1ccccc1N1CCN(Cc2cc(OC)c3c(c2)OCO3)CC1 -91.2%, Cc1nn(C)cc1C(=O)NNC(=S)Nc1ccc(Cl)cc1 -63.2%, O=[N+]([O-])c1ccccc1S(=O)(=O)Nc1cccc2cccnc12 -72%, c1ccc2cc3[nH]c(CN4CCCCC4)nc3cc2c1 -50.3%, CCN(CC)CCNc1ccc(Cl)cc1[N+](=O)[O-] -86.2%, CN(C)C(CNC(=O)c1cc2ccccc2o1)c1ccccc1 (stereo not drawn) -82.9%, Nc1c(C(=O)c2cccs2)sc2nsc(SCCN3CCCCC3)c12 -51.8%

Max response, negative = inhibition, inactive:
CCOc1ccc(CCN2C(=O)C(=O)N([C@@H](CC(C)C)CN3CCC[C@H]3CN3C(=O)C(=O)NC[C@@H]3Cc3ccccc3)C[C@@H]2CC(C)C)cc1 2.39%, C[C@H]1Cn2cnc(C(=O)N[C@H](C)c3ccccc3)c2C(=O)N1 -3.02%, CCc1nc2c(OCc3ccc(C(=O)OC)cc3)cccn2c1N(C)C(=O)C(C)C -12.4%, CCc1nc2c(OCc3ccccc3)cccn2c1N(C)C(=O)c1ccco1 -0.512%, Cc1cccc(CN2CCN(C3CN(Cc4cn(Cc5ccccc5F)nn4)S(=O)(=O)C3)CC2)c1 (stereo not drawn) 6.92%, COc1ccc(C(C(=O)Nc2c(C)cccc2C)N2CCN(c3ccc(C)cc3)CC2)cc1 (stereo not drawn) 11.5%, N#Cc1ccc(CSc2nnc(-c3ccccn3)n2-c2ccc(Cl)cc2)cc1 -15.7%, COc1ccc(/C=N/N=C/c2c[nH]c(=O)c(C#N)c2Nc2ccccc2)cc1 23.9%, C#CCNC(=O)C[C@@H]1C[C@@]2(C(=O)OCC)CCCC=C2N(Cc2ccco2)C1=O 5.5%, CN1OC[C@@H]2CN(C(=O)c3cccc4ccccc34)[C@H](c3ccc(N4CCCCC4)cc3)C[C@@H]21 0.382%, O=NN(CCCl)C(=O)NCCc1cccc[n+]1[O-] -1.68%, CCN(CC)CCNC(=O)c1ccc(NS(=O)(=O)c2ccc3c(c2)OCCO3)cc1 2.66%, Cc1[nH]c2ccccc2c1C(=O)c1cc([C@H](NC(=O)OC(C)(C)C)C(C)C)sc1N 17.9%, COc1ccccc1CNC(=O)CCCN1C(=O)NC2(CCCC2)C1=O -13.5%, CCc1nc2c(OCC(N)=O)cccn2c1N(C)C(=O)c1ccc(OC)cc1 0%, COc1ccc(C(=O)N2CCC(C(=O)Nc3cccc(C)c3)CC2)cc1OC 9.36%, CCCn1c(N)c(C(=O)CSc2nnc(Cc3cccs3)n2C2CC2)c(=O)[nH]c1=O 31%, CCCCN(C=O)c1c(CC)nc2c(OCCC3CCCCC3)cccn12 -10.7%, CCc1nc2c(OCc3ccc(Cl)cc3Cl)cccn2c1N(C)C(=O)C(C)C -27.6%, CC(C)NC(=O)Nc1ccc2c(c1)C(=O)N([C@H](C)CO)C[C@H](C)[C@@H](CN(C)Cc1ccc(C(F)(F)F)cc1)OCCCC[C@@H](C)O2 -28.7%, COc1ccc(NC(=O)C/C(C)=N/NC(=O)c2cnccn2)cc1Cl 3.87%
